Data reported in PubChem BioAssay (Tox21).
Where “and” joins values, the source holds several entries; their conditions need not be identical. Equal entries are not always repeated. Unmarked numbers belong to inactive results. Results filed as inconclusive are left out. A call without a number means that no potency is given here. Calls of active or inactive are those of the source. Unless noted, the call rests on the fitted dose curve; in most records, active means well fitted curve in the direction sought with a large enough effect in the repeat runs; inconclusive means weak or mixed curves; inactive means no such curve, though single readings can be large; an effect the other way counts as inactive or inconclusive.

Legend:
[1] = molecular target: Thyrotropin-releasing hormone receptor (Homo sapiens) (UniProt P34981); assay: qHTS assay to identify small molecule agonists of the thyrotropin-releasing hormone receptor (TRHR) signaling pathway (AID 1346891; calls by dose curve;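 further: HEK293 cells expressing TRHR with calcium dye readout; series mostly up to about 58 µM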)
In short: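 Agonist-mode calcium mobilisation screen: TRHR-transfected HEK293 cells cultured overnight (18 h), dye-loaded for 2 h at 37 °C, exposed to compounds, and monitored by fluorescence for 3 min.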

[2] = Human pregnane X receptor (PXR) small molecule agonists, qHTS cell viability counter screen (AID 1346977); further: nearly all actives have a fitted effect of over 50% in size; further: potency means the concentration at half of the fitted maximal effect
In short: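 Measures live-cell protease fluorescence (CellTiter-Fluor) in PXR-Luc HepG2 cells treated 24hr with compounds at 37C. Cells had 5hr to attach before pin transfer of DMSO solutions.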

[3] = Caspase-3/7 induction in HepG2 cells by small molecules, qHTS assay (AID 1346978); further: nearly all actives have a fitted effect of over 15% in size; further: potency means the concentration at half of the fitted maximal effect
In short: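 Caspase-3/7 induction was measured by Caspase-Glo 3/7 luminescence (30 min, room temperature) after a 17 hr compound exposure of wild-type HepG2 cells seeded at 2,000 per well and pre-incubated 5 hr.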

[4] = Caspase-3/7 induction in CHO-K1 cells by small molecules, qHTS cell viability counter screen (AID 1346979); further: nearly all actives have a fitted effect of over 35% in size; further: potency means the concentration at half of the fitted maximal effect
In short: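 In the same wells as the caspase read, viability of compound-treated wild-type CHO-K1 cells was assessed using CellTiter-Fluor, added after 16hr at 37C and measured by fluorescence following 1hr further incubation.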

[5] = molecular target: Nuclear receptor subfamily 1 group I member 2 (Homo sapiens) (UniProt O75469); assay: Human pregnane X receptor (PXR) small molecule agonists, qHTS assay (AID 1346982); further: nearly all actives have a fitted effect of over 35% in size; further: potency means the concentration at half of the fitted maximal effect
In short: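 HepG2 PXR-Luc reporter line, 5% charcoal-stripped FBS; 5 hr pre-incubation, compound (DMSO) 24 hr at 37 C/5% CO2; ONE-Glo 30 min RT; luminescence read-out.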

[6] = Caspase-3/7 induction in CHO-K1 cells by small molecules, qHTS assay (AID 1346980); further: nearly all actives have a fitted effect of over 15% in size; further: potency means the concentration at half of the fitted maximal effect
In short: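 Luminescent Caspase-Glo 3/7 read (30min, room temperature) quantified apoptosis induction. Cells were wild-type CHO-K1, treated with compound for 17hr at 37 C and 5% CO2.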

[7] = molecular target: Nuclear receptor subfamily 1 group I member 2 (Rattus norvegicus) (UniProt Q9R1A7); assay: Rat pregnane X receptor (rPXR) activation by small molecules, qHTS assay (AID 1346983); conditions: rPXR luciferase reporter cells, One-Glo luminescence, 24 h; max activation: hits give high values; further: nearly all actives have a fitted effect of over 20% in size; further: potency means the concentration at half of the fitted maximal effect
In short: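 Luminescent readout (One-Glo luciferase, 30 min room temperature) followed 24 hr compound treatment at 37 C of rPXR cells plated 2,000 per well and preincubated 5hr; qHTS format with compounds delivered in DMSO.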

[8] = molecular target: Nuclear receptor subfamily 1 group I member 2 (Homo sapiens) (UniProt O75469); assay: Human pregnane X receptor (PXR) activation by small molecules, qHTS assay (AID 1346985); further: nearly all actives have a fitted effect of over 40% in size; further: potency means the concentration at half of the fitted maximal effect
In short: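 DPX-2 cells (HepG2 co-transfected with a PXR response element and a CYP3A4-promoter luciferase construct) were seeded at 2,000 per well, rested 5 hr at 37C, then exposed to DMSO-dissolved compounds for 24 hr. Activation was read as luciferase luminescence.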

[9] = Caspase-3/7 induction in HepG2 cells by small molecules, qHTS cell viability counter screen (AID 1346981); further: nearly all actives have a fitted effect of over 30% in size; further: potency means the concentration at half of the fitted maximal effect
In short: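 Fluorescence read-out of live-cell protease activity (CellTiter-Fluor) after 1 hr with reagent. This was measured in the same wells as the caspase-3/7 luminescence, on HepG2 cells exposed to DMSO-dissolved compounds for 16 hr at 37 C.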

[10] = molecular target: Nuclear receptor subfamily 1 group I member 2 (Homo sapiens) (UniProt O75469); assay: CYP3A4 induction through human pregnane X receptor (PXR) by small molecules, qHTS assay (AID 1346984); further: nearly all actives have a fitted effect of over 40% in size
In short: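 HepG2-derived DPX-2 line carrying PXR plus a CYP3A4-promoter luciferase reporter; cells plated 5 hr, compound-exposed 24 hr at 37C. CYP3A4 activity probed with 3uM (final) Luciferin-IPA for 3hr, then luciferase read after One-Glo.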

Chain of Nuclear receptor subfamily 1 group I member 2 (Homo sapiens) (O75469 whole entry, looked up): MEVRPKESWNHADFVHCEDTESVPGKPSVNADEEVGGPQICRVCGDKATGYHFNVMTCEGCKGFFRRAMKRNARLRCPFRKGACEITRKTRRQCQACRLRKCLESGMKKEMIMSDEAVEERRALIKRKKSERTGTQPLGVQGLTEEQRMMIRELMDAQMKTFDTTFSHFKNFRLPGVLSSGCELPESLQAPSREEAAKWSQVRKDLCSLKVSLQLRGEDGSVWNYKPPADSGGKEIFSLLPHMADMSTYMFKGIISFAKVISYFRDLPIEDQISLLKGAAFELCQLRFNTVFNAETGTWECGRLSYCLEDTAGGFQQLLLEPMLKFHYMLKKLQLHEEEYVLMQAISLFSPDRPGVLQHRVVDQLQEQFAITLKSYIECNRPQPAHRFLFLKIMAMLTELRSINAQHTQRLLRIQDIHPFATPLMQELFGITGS
Chain of Nuclear receptor subfamily 1 group I member 2 (Rattus norvegicus) (Q9R1A7 whole entry, looked up): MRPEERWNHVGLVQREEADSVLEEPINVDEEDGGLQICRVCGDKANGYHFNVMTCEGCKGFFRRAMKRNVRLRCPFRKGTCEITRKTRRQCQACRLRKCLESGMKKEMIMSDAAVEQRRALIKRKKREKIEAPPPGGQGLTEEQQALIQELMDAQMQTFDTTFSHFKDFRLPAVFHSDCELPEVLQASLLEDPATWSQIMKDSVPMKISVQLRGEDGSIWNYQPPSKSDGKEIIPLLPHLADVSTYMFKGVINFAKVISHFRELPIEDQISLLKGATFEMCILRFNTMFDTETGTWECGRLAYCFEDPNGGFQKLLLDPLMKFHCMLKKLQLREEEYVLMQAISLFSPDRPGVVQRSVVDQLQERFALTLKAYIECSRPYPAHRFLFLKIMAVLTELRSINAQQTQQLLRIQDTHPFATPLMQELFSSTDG
Chain of Thyrotropin-releasing hormone receptor (Homo sapiens) (P34981 whole entry, looked up): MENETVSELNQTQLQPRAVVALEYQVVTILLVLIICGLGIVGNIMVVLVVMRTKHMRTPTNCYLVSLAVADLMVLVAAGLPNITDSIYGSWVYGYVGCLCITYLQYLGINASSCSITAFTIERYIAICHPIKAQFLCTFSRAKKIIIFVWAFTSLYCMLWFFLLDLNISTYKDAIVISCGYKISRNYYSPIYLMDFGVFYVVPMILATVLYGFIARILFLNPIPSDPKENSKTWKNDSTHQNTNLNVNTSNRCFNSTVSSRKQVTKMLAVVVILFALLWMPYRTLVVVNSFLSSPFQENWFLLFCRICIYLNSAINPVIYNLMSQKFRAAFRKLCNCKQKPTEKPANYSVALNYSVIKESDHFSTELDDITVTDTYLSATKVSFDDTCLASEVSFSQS

| SMILES | Potency [1] | Potency [2] | Potency [3] | Potency [4] | Potency [5] | Potency [6] | max activation [7] | Potency [8] | Potency [9] | Potency [7] | Potency [10] |
| --- | --- | --- | --- | --- | --- | --- | --- | --- | --- | --- | --- |
| CC(=O)Oc1ccc([N+](=O)[O-])cc1CCl | inactive | 48.6 µM (active) | inactive | 30.6 µM (active) | inactive | – | – | – | – | – | – |
| O=C(/C=C/c1ccc(O)c(O)c1)O[C@@H]1C[C@@](OC(=O)/C=C/c2ccc(O)c(O)c2)(C(=O)O)C[C@@H](O)[C@@H]1O | inactive | inactive | inactive | inactive | – | inactive | -5.53% | inactive | – | – | – |
| CC1(C)S[C@@H]2[C@H](NC(=O)C(c3ccccc3)S(=O)(=O)O)C(=O)N2[C@H]1C(=O)O (stereo not given in full) | inactive | inactive | inactive | inactive | inactive | inactive | – | – | – | – | – |
| CC(CCC(=O)O)C(=O)O (stereo not given) | inactive | inactive | inactive | inactive | inactive | – | – | – | inactive | – | – |
| CO/N=C(/C(=O)N[C@@H]1C(=O)N2C(C(=O)O)=C(COC(N)=O)CS[C@H]12)c1ccco1 | inactive | inactive | inactive | inactive | – | inactive | -0.884% | – | inactive | – | – |
| C[C@]1(Cn2ccnn2)[C@H](C(=O)O)N2C(=O)C[C@H]2S1(=O)=O | inactive | inactive | inactive | inactive | inactive | – | -2% | inactive | inactive | – | – |
| C=COCC(C)C | inactive | inactive | inactive | inactive | inactive | – | – | – | inactive | – | – |
| CCN(CC)CCNC(=O)COc1ccc(OC)cc1 | inactive | inactive | inactive | inactive | inactive | – | 6.52% | inactive | – | – | – |
| CC(C)=CCC1C(=O)N(c2ccccc2)N(c2ccccc2)C1=O | inactive | inactive | inactive | inactive | 29.8 µM (active) | inactive | – | – | inactive | 28.2 µM (active) | – |
| O=C(Cn1ccnc1[N+](=O)[O-])NCCO | inactive | inactive | inactive | inactive | inactive | inactive | – | – | inactive | – | – |
| CC(C)=CC(=O)C=C(C)C | inactive | inactive | inactive | inactive | inactive | inactive | – | – | inactive | – | – |
| C[C@H]1c2cccc(O)c2C(O)=C2C(=O)[C@]3(O)C(O)=C(C(N)=O)C(=O)[C@@H](N(C)C)[C@@H]3[C@@H](O)[C@@H]21 | inactive | inactive | inactive | inactive | inactive | inactive | -4.08% | inactive | inactive | – | inactive |
| Cc1ccc(Cl)c(Nc2ccccc2C(=O)O)c1Cl | inactive | inactive | inactive | inactive | inactive | – | 0.813% | inactive | inactive | – | – |
| CCc1ccccc1 | inactive | inactive | inactive | inactive | inactive | inactive | – | – | – | – | – |
| O=C1c2ccccc2C(=O)c2c(O)c(O)cc(O)c21 | inactive | 54.5 µM (active) | inactive | 48.6 µM (active) | inactive | – | – | – | 54.5 µM (active) | – | – |
| CN(C)CCC=C1c2ccccc2C=Cc2ccccc21 | inactive | 13.3 µM (active) | inactive | inactive | inactive | inactive | 0.747% | – | inactive | – | – |
| CC(=O)NC1(c2cccc(F)c2)CCN(CC[C@@]2(c3ccc(Cl)c(Cl)c3)CN(c3ccccc3)C(=O)CO2)CC1 | inactive | 34.5 µM (active) | 48.7 µM (active) | 34.5 µM (active) | – | – | – | – | 48.7 µM (active) | – | – |
| CC(O)c1ccccc1 (stereo not given) | inactive | inactive | inactive | inactive | inactive | inactive | – | – | inactive | – | – |
| NC1[C@H]2CN(c3nc4c(cc3F)c(=O)c(C(=O)O)cn4-c3ccc(F)cc3F)C[C@@H]12 (stereo not given in full) | inactive | 29.8 µM (active) | inactive | 3.76 µM (active) | 26.6 µM (active) | inactive | – | – | – | – | – |
| C[C@]12CC[C@@H]3c4ccc(O)cc4CC[C@H]3[C@@H]1CC[C@@H]2OC(=O)CCC1CCCC1 | inactive | inactive | 61.1 µM (active) | 54.5 µM (active) and 29.8 µM (active) | 21.7 µM (active) and 23.7 µM (active) | 43.3 µM (active) | 4.34% and -0.252% | – | inactive | – | – |
| CCOC(=O)c1ccc(OCCN2C[C@H](O)[C@@H](O)[C@H](O)[C@H]2CO)cc1 | inactive | inactive | inactive | inactive | inactive | – | – | – | inactive | – | – |
| Cc1cc(O)c(C)c(C)c1O | inactive | inactive | inactive | inactive | inactive | – | – | – | inactive | – | – |
| CCCCCC[C@@H](O)C/C=C\CCCCCCCC(=O)OCC(O)CO (stereo not given in full) | inactive | inactive | inactive | inactive | 34.4 µM (active) | inactive | – | – | – | – | – |
| O=C1c2ccccc2C(=O)C1c1ccc(Br)cc1 | inactive | inactive | inactive | inactive | – | inactive | – | 7.08 µM (active) | inactive | 11.2 µM (active) | – |
| Oc1cc2c(cc1O)[C@H]1c3ccc(O)c(O)c3OC[C@@]1(O)C2 | inactive | 27.6 µM (active) | inactive | – | inactive | inactive | – | – | – | – | – |
| CC(=O)[C@H]1[C@H](C#N)C[C@H]2[C@@H]3CC=C4C[C@@H](O)CC[C@]4(C)[C@H]3CC[C@@]21C | inactive | inactive | inactive | – | 33.1 µM (active) | inactive | – | – | inactive | – | – |
| CC(C)(O)c1ccc(CNC(=O)c2cccnc2Oc2ccc3nonc3c2)cc1 | inactive | inactive | inactive | – | inactive | inactive | – | – | – | – | – |
